This is an account of results in ChEMBL document CHEMBL1157539, “Thousands of chemical starting points for antimalarial lead identification” (Nature, 2010).

Common to all, as to type: functional
The subject of experiment [1] is Plasmodium falciparum. As to the kind of experiment: GSK_TCMDC: Inhibition of Plasmodium falciparum 3D7 in whole red blood cells, using parasite LDH activity as an index of growth. Test compounds present at 2uM.
Experiment [2] has as its system Plasmodium falciparum. As to the kind of experiment: GSK_TCMDC: Inhibition of Plasmodium falciparum Dd2 in whole red blood cells, using parasite LDH activity as an index of growth. Test compounds present at 2uM.
Experiment [3] concerns HepG2. The experiment in a line: GSK_TCMDC: Percent inhibition of human HepG2 cell line. Test compounds present at 10uM.

Each structure is given as a SMILES string.

A word on the Inhibition: it is the change of the read-out against control, counted positive when it falls. High values mean a response far below the control, low ones a response near the control. On to `CC(C)(NCc1ncc[nH]1)c1nc(-c2ccc(Cl)c(O)c2)c(-c2ccncc2)[nH]1.Cl`, for which the values for the Inhibition in experiment [1], in experiment [2] and in experiment [3] were 95%, 97% and 42%, respectively.
On the same counts, the results for `Cc1nn(-c2ccccc2)nc1C(=O)N(Cc1ccc(-c2ccc(CNCCc3ccc(S(C)(=O)=O)cc3)cn2)cc1)C(C)CN(C)C.O=C(O)C(F)(F)F` (stereo not given) are 100%, 87% and 25%.
The corresponding values for `O=C(NC1CCN(CCN2CCc3ccccc3CC2)CC1)c1ccc(-c2ccc(C(F)(F)F)cc2)cc1` are 99%, 43% and 45%.
`O=C(/C=C/c1ccc(Cl)cc1)NCCCCCN1CCCN(C(=O)Nc2ccc(F)c(Cl)c2)CC1`: the Inhibition is 94% in experiment [1], 6% in experiment [2] and 29% in experiment [3].
Regarding `COc1ccc(NC(=O)Nc2ccc(-c3ccccc3)cc2Cl)cc1N1CCN(C)CC1`, the Inhibition is recorded as 90% in experiment [1], 30% in experiment [2] and 40% in experiment [3].
On the same counts, the results for `CCCN(Cc1ccc(C)cc1)Cc1cc(=O)c2cc(Cl)ccc2[nH]1` are 86%, 91% and 51%.
Regarding `CCN(CC)CCCCNc1cc(-c2[nH]c(C(C)(C)C)nc2-c2ccc3cc(OC)ccc3c2)ccn1.O=C(O)C(F)(F)F`, the Inhibition in experiment [1] was determined as 85%; in experiment [2], 76%; in experiment [3], 23%.
On the same counts, the results for `CS(=O)(=O)c1ccccc1CNC(=O)c1ccc(-c2cccc(-c3nc4cc(C(F)(F)F)ccc4[nH]3)c2)cc1` are 91%, 4% and 36%.
On the same counts, the results for `COc1ccc2nccc([C@@H](O)CN3CCC(NC(=O)/C=C/c4cccc(NC(C)=O)c4)CC3)c2c1` are 90%, 60% and 5%.
On the same counts, the results for `CCc1ccc(-n2c(=O)c3cccnc3n2CC(=O)NC2CCCC2)cc1` are 98%, 27% and 0%.
For `COc1cccc(-c2c(C#N)c(N)nc3c2c(C)nn3-c2ccccc2)c1O`, the Inhibition in experiment [1] was determined as 100%; in experiment [2] it was 100%; in experiment [3], 4%.
Regarding `CC[C@H](C)CNC(=O)c1cncc(-c2ccc(CNC3CCCC3)cc2)c1.O=C(O)C(F)(F)F`, the Inhibition in experiment [1] was determined as 97%; in experiment [2] it was 5%; in experiment [3], 0%.
For the compound `CCCN(C(=O)c1ccccc1C)c1nnc(-c2ccccc2C)s1`, the results for the Inhibition in experiment [1], in experiment [2] and in experiment [3] were 90%, 65% and 16%, respectively.
`NC1CCCN(Cc2cccc(-c3cccc(-c4nc5ccccc5[nH]4)c3)c2)C1.O=C(O)C(F)(F)F` (stereo not given): the Inhibition in experiment [1] is listed as 100%; in experiment [2], 61%; in experiment [3], 24%.
On the same counts, the results for `CCCc1cc(NCC)nc(Nc2ccc(F)cc2)n1` are 86%, 36% and 16%.
For the compound `COc1ccc(C2CC(=O)C3=C(C2)NC(C)=C(C(=O)OC(C)C)C3c2c(F)cccc2Cl)cc1OC` (stereo not given), the Inhibition in experiment [1] stood at 93%; in experiment [2], 81%; in experiment [3], 0%.
On to `CC(=O)Nc1ccc(CN2CCC(NC(=O)c3cc(-c4ccc(N(C)C)cc4)cs3)C2)cc1.O=C(O)C(F)(F)F` (stereo not given), for which the Inhibition in experiment [1] was 83%; in experiment [2] it was 1%; in experiment [3], 15%.
In the case of `CC(C)CCn1c(Sc2ccc(C#N)c([N+](=O)[O-])c2)nnc1-c1ccc(N(C)C)cc1`, the figures for the Inhibition in experiment [1], in experiment [2] and in experiment [3] were 97%, 96% and 11%, respectively.
Consider `Cc1c[nH]c(-c2cccc(C(=O)NC3CCC(CCN4CCc5ccc(C#N)cc5CC4)CC3)c2)n1.Cl` (stereo not given), for which the Inhibition came to 100% in experiment [1], 69% in experiment [2] and 23% in experiment [3].
In the case of `CC1CC(C)CN(CCCNc2ccc(C(=O)Nc3ccc(C(F)(F)F)cc3)cc2[N+](=O)[O-])C1` (stereo not given), the figures for the Inhibition in experiment [1], in experiment [2] and in experiment [3] were 100%, 99% and 31%, respectively.
Consider `Br.CC1(C)N=C(N)N=C(N)N1OCc1cccc(C#N)c1`, for which the results for the Inhibition in experiment [1], in experiment [2] and in experiment [3] were 94%, 2% and 57%, respectively.
The corresponding values for `CCOC(=O)NCCSC(C)(C)[C@H](NC(=O)[C@H](Cc1cc2ccccc2s1)[C@H](CC)N(O)C=O)C(=O)Nc1nccs1` are 98%, 98% and 11%.
Turning to `CN(C)c1ccc(-c2csc(C(=O)NCC3CCN(Cc4cccc(C(F)(F)F)c4)C3)c2)cc1.O=C(O)C(F)(F)F` (stereo not given), the results for the Inhibition in experiment [1], in experiment [2] and in experiment [3] were 97%, 58% and 15%, respectively.
As to `COC(=O)c1ccc(N2CCN(CCCCNC(=O)c3ccc(NC(=O)c4ccc(Cl)cc4)cc3)CC2)c(OC)c1`, the Inhibition came out at 82% in experiment [1], 1% in experiment [2] and 11% in experiment [3].
For `CC(C)(C)c1cc(C(=O)N2CCN(c3cnccn3)CC2)n(Cc2ccccc2)n1`, the Inhibition in experiment [1] is given as 92%; in experiment [2] it was 33%; in experiment [3] it was 0%.
Regarding `CC(=O)c1cccc(NC(=O)NC2CCN(c3ccnc(Nc4ccc(F)cc4)n3)C2)c1` (stereo not given), the Inhibition in experiment [1] turned out to be 99%; in experiment [2] it was 94%; in experiment [3], 10%.
Turning to `CCCCCCCc1c2c(C)c(C(=O)OCC)nc-2cc2n1CC(C)=C2C.Cl`, the results for the Inhibition in experiment [1], in experiment [2] and in experiment [3] were 89%, 10% and 11%, respectively.
As for `CCCCc1ccc(C(=O)Nc2ccc3nc(N4CCN(CC)CC4)cc(C)c3c2)cc1`, the Inhibition in experiment [1] worked out at 91%; in experiment [2], 13%; in experiment [3], 32%.
On the same counts, the results for `O=C(O)C(F)(F)F.c1cc(-c2ccc(CNC3CC3)cc2)cc(-c2nc3ccccc3[nH]2)c1` are 96%, 8% and 17%.
For the compound `Clc1ccc(Nc2nc3ccc(Cl)cc3nc2Nc2ccc(Cl)cc2)cc1`, the Inhibition in experiment [1] is reported as 99%; in experiment [2], 99%; in experiment [3], 79%.
